For experiment [1], the system named is Plasmodium falciparum Sir2 (PF13_0152, Sir2A). In words: Plasmodium falciparum Sir2A binding compounds – biochemical, small-molecule microarray, 635 nm fluorescence, primary screen (AID 1098).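 Further: score merges spot fluorescence intensity with its signal-to-noise ratio.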 To be noted: fluorescence 635 nm, higher = more signal.
Experiment [2] can be described thus: probe aDKK1 binding to arrayed compounds – biochemical, biotinylated probe, 635/667 nm fluorescence, primary screen (AID 1099).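 Further: score merges 667nm spot fluorescence with signal to noise across triplicate slides; reference of the scale not given here.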 To be noted: small-molecule microarray, higher = more signal.
A short description of experiment [3]: probe aCHRDL2 binding to arrayed compounds – biochemical, biotinylated probe, 635/667 nm fluorescence, primary screen (AID 1100). To be noted: small-molecule microarray, higher = more signal.
Experiment [4] in a line: change in splice reporter luminescence, either direction, cell-based, HEK293, spliceosome inhibition project, primary screen (AID 1101).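 Further: HEK293 cells carrying a splicing-competent luciferase reporter gene; test concentration not given here.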 The conditions noted are these: HEK293 splicing luciferase reporter, 24 h, higher = more signal, called active from +8 up or from −8 down.
Experiment [5] addresses Fibroblast growth factor 10 (Homo sapiens) (UniProt O15520). In words: compounds binding fibroblast growth factor 10 – biochemical, small-molecule microarray, 635 nm fluorescence, primary screen (AID 1102). To be noted: FGF10 binding, fluorescence 635 nm, higher = more signal.
Experiment [6] relates to glycogen synthase kinase-3 (GSK3A per assay name; protocol says GSK3B). In words: compounds binding glycogen synthase kinase-3 – biochemical, small-molecule microarray, 635 nm fluorescence, GSK3A, primary screen (AID 1103). Further: the record names both GSK3A and GSK3B. The conditions noted are these: fluorescence 635 nm, higher = more signal.
The target of experiment [7] is Epidermal growth factor receptor (Homo sapiens) (UniProt P00533). In words: compounds binding epidermal growth factor receptor – biochemical, small-molecule microarray, 635 nm fluorescence, primary screen (AID 1104).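 Further: score merges 667 nm emission intensity with spot signal to noise over triplicate slides.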 The conditions noted are these: EGFR binding, higher = more signal.
Experiment [8] concerns the target Follistatin-related protein 3 (Homo sapiens) (UniProt O95633). In words: compounds binding follistatin-related protein 3 – biochemical, small-molecule microarray, 635 nm fluorescence, primary screen (AID 1105).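 Further: score merges emission near 667 nm and signal to noise per printed spot across three slides.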 The conditions noted are these: FSTL3 binding, higher = more signal.
In experiment [9] the target is Dickkopf-related protein 1 (Homo sapiens) (UniProt O94907). Nature of the experiment: small molecules binding DKK1 protein – biochemical, small-molecule microarray, 635 nm fluorescence scan, primary screen (AID 1106).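 Further: score merges emission near 667 nm with signal to noise over three replicate slides.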 The conditions noted are these: higher = more signal.
Experiment [10] has as its system Inhibin beta A chain (activin A). Nature of the experiment: small molecules binding activin A – biochemical, small-molecule microarray, 635 nm fluorescence scan, primary screen (AID 1107).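 Further: mouse activin A protein probed at 4.33 µg/mL on printed slides; score merges bound-protein fluorescence near 667 nm with spot signal-to-noise.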 The conditions noted are these: INHBA, higher = more signal.

Each structure is given as a SMILES string. Calls of active or inactive are those of the source.

Sequence of Dickkopf-related protein 1 (Homo sapiens) (O94907 whole entry, looked up): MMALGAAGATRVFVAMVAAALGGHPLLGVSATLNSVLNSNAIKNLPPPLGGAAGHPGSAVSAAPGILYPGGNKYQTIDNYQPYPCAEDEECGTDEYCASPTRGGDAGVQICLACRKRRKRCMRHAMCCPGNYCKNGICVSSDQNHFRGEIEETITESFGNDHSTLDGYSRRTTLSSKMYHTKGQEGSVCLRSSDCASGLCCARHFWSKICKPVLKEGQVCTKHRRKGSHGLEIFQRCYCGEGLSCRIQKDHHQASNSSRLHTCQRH
Sequence of Epidermal growth factor receptor (Homo sapiens) (P00533 whole entry, looked up): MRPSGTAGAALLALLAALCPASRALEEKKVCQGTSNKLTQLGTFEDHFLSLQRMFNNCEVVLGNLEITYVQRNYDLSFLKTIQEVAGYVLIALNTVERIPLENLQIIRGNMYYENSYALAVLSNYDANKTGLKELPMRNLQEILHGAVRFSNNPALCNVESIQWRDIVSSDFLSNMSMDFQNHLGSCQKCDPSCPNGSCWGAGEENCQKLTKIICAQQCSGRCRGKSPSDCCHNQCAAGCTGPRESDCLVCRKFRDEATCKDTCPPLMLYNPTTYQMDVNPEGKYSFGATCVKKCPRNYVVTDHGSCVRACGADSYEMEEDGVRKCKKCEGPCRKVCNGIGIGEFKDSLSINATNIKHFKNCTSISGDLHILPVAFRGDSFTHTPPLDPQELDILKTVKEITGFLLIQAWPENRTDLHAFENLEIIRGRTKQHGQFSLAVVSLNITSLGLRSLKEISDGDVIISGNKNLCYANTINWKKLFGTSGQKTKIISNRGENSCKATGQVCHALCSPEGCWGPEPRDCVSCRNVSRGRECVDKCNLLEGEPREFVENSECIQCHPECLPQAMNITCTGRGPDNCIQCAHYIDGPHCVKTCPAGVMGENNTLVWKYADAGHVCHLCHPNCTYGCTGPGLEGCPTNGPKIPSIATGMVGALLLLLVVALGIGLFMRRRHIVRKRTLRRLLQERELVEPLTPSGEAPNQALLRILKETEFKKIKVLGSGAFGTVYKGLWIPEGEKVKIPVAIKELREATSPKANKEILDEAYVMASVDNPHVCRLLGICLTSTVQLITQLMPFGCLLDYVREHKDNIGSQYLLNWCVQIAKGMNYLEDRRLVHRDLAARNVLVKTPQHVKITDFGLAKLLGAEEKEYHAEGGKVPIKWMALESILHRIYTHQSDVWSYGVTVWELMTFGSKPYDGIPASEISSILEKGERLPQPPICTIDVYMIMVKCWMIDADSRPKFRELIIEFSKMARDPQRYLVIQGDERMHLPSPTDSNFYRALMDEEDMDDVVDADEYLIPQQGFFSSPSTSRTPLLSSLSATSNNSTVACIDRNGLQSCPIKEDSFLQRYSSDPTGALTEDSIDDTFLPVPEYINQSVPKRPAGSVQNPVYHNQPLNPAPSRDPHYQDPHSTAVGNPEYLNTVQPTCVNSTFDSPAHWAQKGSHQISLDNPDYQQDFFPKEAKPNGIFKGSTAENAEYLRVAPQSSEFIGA
Sequence of Fibroblast growth factor 10 (Homo sapiens) (O15520 whole entry, looked up): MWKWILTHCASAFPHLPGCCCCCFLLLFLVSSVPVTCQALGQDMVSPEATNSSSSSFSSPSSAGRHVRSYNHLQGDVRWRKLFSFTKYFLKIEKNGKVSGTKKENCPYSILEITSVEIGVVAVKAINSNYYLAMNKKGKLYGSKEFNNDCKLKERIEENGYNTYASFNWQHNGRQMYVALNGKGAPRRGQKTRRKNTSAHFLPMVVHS
Sequence of Follistatin-related protein 3 (Homo sapiens) (O95633 whole entry, looked up): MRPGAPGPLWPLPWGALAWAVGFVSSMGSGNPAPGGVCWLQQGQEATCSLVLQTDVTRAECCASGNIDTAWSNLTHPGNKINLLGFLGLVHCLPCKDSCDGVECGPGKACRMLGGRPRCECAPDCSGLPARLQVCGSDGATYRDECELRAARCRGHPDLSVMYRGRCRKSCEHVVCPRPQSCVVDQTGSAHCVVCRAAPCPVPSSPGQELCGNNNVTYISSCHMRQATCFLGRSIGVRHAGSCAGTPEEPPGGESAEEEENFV

With `[N-]=[N+]=Nc1ccccc1[C@H]1OC(c2ccc(OCCCO)cc2)=N[C@@]1(CCS(=O)(=O)c1ccccc1)C(=O)N1CCCCC1`, the composite z-score was 1.37 in experiment [1]; 1.27 in experiment [2]; 1.27 in [3]; 0.354 in [5]; 0.797 in [6]; 0.0374 in experiment [7]. Further, the composite z-score in experiment [8] was 0.801; in [9] it was -0.44; in [10], 1.38. Further, the z-score in [4] was -1.21 (inactive).

On to `COCCCNC(=O)[C@]1(CCC(=O)OC(C)(C)C)N=C(c2ccc(OCCCO)cc2)O[C@@H]1c1ccccc1`, for which the composite z-score in experiment [1] is 1.31; in experiment [2], 1.33; in experiment [3] it was 0.701; in experiment [5] it was 0.417; in experiment [6] it was 1.28; in experiment [7] it was -0.301. Besides, the composite z-score in experiment [8] was -0.47; in [9] it was -0.261; in experiment [10], -0.497. The z-score in experiment [4] is -0.307 (inactive).

In the case of `CC(C)N1CC=CC23O[C@@H]4C=CCCOC(=O)C4[C@H]2C(=O)N(CCO)[C@@H]3C1=O` (stereo not given in full), the composite z-score is 0.154 in experiment [1]; -0.377 in [2]; -0.0034 in experiment [3]; 0.107 in [5]; -0.504 in experiment [6]; -0.458 in experiment [7]. In addition, the composite z-score is -0.762 in experiment [8], -0.155 in experiment [9] and -0.101 in experiment [10]. For the same compound, the z-score in [4] is -1.22 (inactive).

As for `COc1ccc([Si](C)(C)[C@H]2[C@H](CCn3cc(CCO)nn3)O[C@@]3(C(=O)N(Cc4ccc(N5C(=O)c6cccc7cccc5c67)cc4)c4ccccc43)[C@@H]2C)cc1`, the composite z-score is 0.96 in experiment [1]; -0.145 in [2]; -0.564 in [3]; 0.916 in experiment [5]; 0.682 in [6]; 0.567 in [7]. Further, the composite z-score in experiment [8] is 1.3; in [9], 0.652; in experiment [10], 0.281. Besides, the z-score in [4] is -2.8 (inactive).

Take `CCCCN1CC=CC23O[C@@H]4C=CCOC(=O)[C@@H]4[C@H]2C(=O)N(CCCO)[C@@H]3C1=O` (stereo not given in full): the composite z-score in [1] was 1.24; in [2], -0.159; in [3], 0.48; in experiment [5], -0.816; in experiment [6], -1.16; in experiment [7] it was -0.953. The composite z-score was -1.18 in experiment [8], -1.05 in [9] and 0.396 in experiment [10]. The z-score in [4] is -1.32 (inactive).

For the compound `CC(C)(C)OC(=O)CC[C@]1(C(=O)O)N=C(c2ccc(OCCCO)cc2)O[C@H]1c1ccccc1`, the composite z-score is 1.14 in [1]; 0.191 in [2]; 0.542 in experiment [3]; -0.272 in experiment [5]; -0.406 in experiment [6]; -0.329 in [7]. For the same compound, the results for the composite z-score in [8], in [9] and in experiment [10] were -0.121, -0.517 and 0.734, respectively. The z-score in experiment [4] is -1.32 (inactive).

`CC(C)C(=C=CC[C@H](O)c1ccc(OCCO)cc1)C[C@H](O)c1cc(Cl)cc(Cl)c1O`: the composite z-score was 0.631 in [1]; -0.0017 in experiment [2]; -0.249 in [3]; 0.893 in experiment [5]; 0.741 in experiment [6]; 0.122 in experiment [7]. In addition, the results for the composite z-score in [8], in experiment [9] and in [10] were 0.699, -0.0061 and 0.707, respectively. The z-score in experiment [4] was -0.492 (inactive).

For `CC(C)CCC[C@@H](C)[C@H]1CC[C@@]2(C)C3=C(CC[C@]12C)[C@@]1(C)CC[C@H](OC(=O)c2ccc(Br)cc2)C(C)(C)C1CC3` (stereo not given in full), the composite z-score was 0.27 in [1]; -0.153 in experiment [2]; -0.331 in [3]; 0.609 in experiment [5]; 0.55 in [6]; 0.593 in experiment [7]. Further, the composite z-score in [8] came out at 0.506; in [9], 0.391; in experiment [10] it was 0.26. Moreover, in [4], the z-score was -1.13 (inactive).

On to `C=C(CCCC)C(=O)CC[C@@H](OC(=O)c1ccccc1-c1ccccc1C(=O)O)c1cccc(OCCO)c1`, for which the composite z-score in [1] is 1.13; in experiment [2], -0.302; in experiment [3] it was -0.353; in experiment [5], 0.946; in experiment [6] it was 0.297; in [7], -0.0833. The results for the composite z-score in experiment [8], in experiment [9] and in experiment [10] were 0.556, 0.339 and 1.2, respectively. Further, in experiment [4], the z-score is 2.89 (inactive).

For the compound `C=C(/C(=C/C[C@@H](OC(=O)c1ccncc1)c1ccc(OCCO)cc1)c1cc(C(=O)OC)ccc1OC)C(C)C`, the composite z-score in experiment [1] was 0.596; in [2] it was -0.354; in experiment [3], -0.338; in experiment [5] it was 0.426; in experiment [6], 0.284; in [7] it was 0.325. Further, the composite z-score in experiment [8] was 0.609; in experiment [9] it was -0.0107; in [10] it was 0.309. Also, in experiment [4], the z-score is -0.432 (inactive).

As to `C=C(CCCC)C(=O)CC[C@@H](OC(=O)c1cccnc1)c1ccccc1OCCO`, the composite z-score in [1] is 0.996; in [2] it was -0.0709; in experiment [3], 0.515; in experiment [5] it was 0.341; in experiment [6], -0.164; in [7], -0.183. Besides, the composite z-score is 0.296 in experiment [8], -0.265 in experiment [9] and 1.16 in experiment [10]. For the same compound, the z-score in [4] was 4.97 (inactive).

The record behind these values is PubChem BioAssay.
